mHTT CaM bind: disrupts binding of mutant huntingtin to calmodulin | AlphaScreen His-mHTT/GST-CaM binding, luminescence | 190,000 tested, 3.6% active | inhibition, % at 15 µM
Pf apPOL inh: Pf-apPOL DNA polymerase inhibition | Recombinant Pf-apPOL, molecular beacon fluorescence, 1.5 h | inhibition, % at 10 µM | 210,000 tested, 0.25% active | AID 1794808
Of the large screens only hits and unclear results are named; the others gave an inactive call; ! = not confirmed by another sample. Hits are enriched below; roughly 3.5% of the tested compounds scored in any of these assays. Cut-off read from the data, not from the text of the source: active = inhibition above about 50%; inactive = the rest.

O=C(CC1CCN(S(=O)(=O)c2ccc(Cl)s2)CC1)NCc1ccccc1F	none
O=C(NCCN1CCN(c2cccc(C(F)(F)F)c2)CC1)C1(n2cccc2)CCCCC1	mHTT CaM bind 97
OCc1nc2ccccc2n1CC(O)COc1ccc(Br)cc1 (stereo unspecified)	mHTT CaM bind 73.0
O=C(Cc1c[nH]c2ccccc12)N(Cc1cccs1)C1(C(=O)NC2CCCCC2)CCCCC1	none
Cc1ccccc1-c1cc2c(c3c1ccn3C)C1CCC2O1 (stereo unspecified)	none
COc1ccc(/C=C2\SC(=N)N(c3nonc3N)C2=O)cc1	none
COc1ccc(OCC(=O)NS(=O)(=O)c2ccccc2)cc1	none
Cc1cc[n+](C2C(c3ccc([N+](=O)[O-])cc3)C(C#N)=C(S)NC2(O)C2CC2)cc1 (stereo unspecified)	mHTT CaM bind 58
Cn1c(=O)n(C)c2cc(/C=C(\C#N)c3nn(-c4ccccc4)c(N)c3C#N)ccc21	none
CCOc1ccccc1CN1CCc2nc(N3CCC(C)CC3)ncc2C1	none
COc1nc(Nc2cc(Cl)ccc2OC)nc(OC)n1	none
O=C(C[n+]1cccc(/C=N/O)c1)N1CCOCC1	none
CCC1(C)CC(CCNCc2ccc(OC)c(OC)c2)(c2ccc(OC)cc2)CCO1 (stereo unspecified)	none
Cc1ccc(NC(=O)N2CCCC2c2nc(-c3ccc(F)cc3F)no2)cc1C (stereo unspecified)	none
Cc1cc(O)cc2c1C(=O)C(=Cc1cc3ccccc3o1)O2	mHTT CaM bind 55.3
CCN(CC)c1ccc(NC(=O)c2ccc(OC)cc2OC)cc1	mHTT CaM bind 66.9
O=C(c1ccc(-c2cccnc2)nc1)N1CCN(c2cccc(Cl)c2)CC1	mHTT CaM bind 76
CCC(=O)NC(c1ccccc1)c1ccc2cccnc2c1O (stereo unspecified)	mHTT CaM bind 100
Oc1oc(-c2ccccc2Br)nc1C=Nc1cccc(Cl)c1	none
O=c1c(F)cn(Cc2ccc(Br)cc2)c(=O)n1Cc1ccc(Br)cc1	none
COC(=O)C(CC(C)C)N1CCC(=O)c2ccccc2S1(=O)=O (stereo unspecified)	none
CC(C)N1CCC2(CC1)N=C(c1ccc3c(c1)OCO3)CC(c1ccccc1O)N2 (stereo unspecified)	none
CC(C)C(C(=O)O)N1C(=O)C(=Cc2ccco2)SC1=S (stereo unspecified)	none
Cc1nnc2sc(SCC(=O)Nc3cccc(C(F)(F)F)c3)nn2c1=O	mHTT CaM bind 99.0
CC(C)c1cc(N2CCOCC2)cc2c1[nH]c1ccccc12	none
Cc1ccc(C(=O)Nc2ccc(S(=O)(=O)O)c3cc(S(=O)(=O)O)cc(S(=O)(=O)O)c23)cc1NC(=O)c1cccc(NC(=O)Nc2cccc(C(=O)Nc3cc(C(=O)Nc4ccc(S(=O)(=O)O)c5cc(S(=O)(=O)O)cc(S(=O)(=O)O)c45)ccc3C)c2)c1	Pf apPOL inh 53 (no result: mHTT CaM bind)
COc1cccc(CN2Cc3cccc4c3[C@H](C=CC4)CC2=O)c1	mHTT CaM bind 100
CC(C)Oc1ccc(C(Nc2ccccn2)c2ccc3cccnc3c2O)cc1 (stereo unspecified)	mHTT CaM bind 98
N#Cc1c(N)nc(SCC(=O)c2ccc(Br)cc2)c(C#N)c1-c1ccc(O)cc1	mHTT CaM bind 78.5!
CC(=O)CC1c2cc(F)ccc2C=C(c2ccsc2)N1c1ccc(C#CC2(O)CCCCC2)cc1 (stereo unspecified)	none
c1ccc(NC(c2ccccc2)c2ccncc2)cc1 (stereo unspecified)	none
N#CC1=C(N)SC(N)=C(C#N)C1c1ccc(Cl)c([N+](=O)[O-])c1	mHTT CaM bind 77
CC(C)(C#CC(O)(c1ccccc1)c1ccccc1)N1CCCC1	none
CC(C)(Oc1ccc(Cl)cc1)C(=O)NCCc1ccccc1	none
CC(=O)C1=C(C)NC(SCC(=O)c2ccc([N+](=O)[O-])cc2)=C(C#N)C1c1cccc(C)c1 (stereo unspecified)	mHTT CaM bind 64
O=C(COc1ccccc1Br)Nc1ccc(F)cc1	none
Cn1cc(S(=O)(=O)Nc2ccc(F)cc2Cl)c2cccnc21	mHTT CaM bind 69, Pf apPOL inh 93
O=C(CNCCN1CCOCC1)Nc1sc2c(c1C(=O)Nc1ccccc1)CCC2	mHTT CaM bind 88.9
Clc1ccc(C2=NN3C(C2)c2ccccc2OC3c2ccco2)cc1 (stereo unspecified)	mHTT CaM bind 87
CC(=O)Oc1ccc2c(c1)OC(=Cc1ccccc1Br)C2=O	none
Cn1cc(S(=O)(=O)Nc2cccc(Cl)c2)c2cccnc21	none
Cc1ccc(C)c(C(Nc2ccccn2)c2ccc3cccnc3c2O)c1 (stereo unspecified)	mHTT CaM bind 97.0
CN(C)c1ccc(NC(=O)c2ccc(Cl)cc2)cc1	none
COc1cccc(NC(=O)C2CC(=O)N(CCc3c[nH]c4ccc(Cl)cc34)C2)c1 (stereo unspecified)	none
Cc1cccc(CNC(=O)c2cc3c(s2)CN(C(C)C)C3)c1	none
Cc1cc(N2CCN(C)CC2)nc2ccc(NC(=O)/C=C/c3ccccc3Cl)cc12	mHTT CaM bind 93
Cc1noc(C)c1C1CCCN1C(=O)CCc1ccccc1 (stereo unspecified)	none
COc1cccc(CNC(=O)C2CCn3c(nc4ccccc43)C2)c1 (stereo unspecified)	none
C=CCNC(=O)C1CC(c2cccc(OC)c2)=NO1 (stereo unspecified)	none
CC(=O)NCC(=O)N(Cc1ccco1)C1(C(=O)NC2CCCCC2)CCCCC1	none
O=C(CSC1=NCCS1)NCc1ccco1	none
CN1CCN(Cc2ccc(-c3cccc([N+](=O)[O-])c3)o2)CC1	none
Cc1ccc(N2C(=O)Nc3ccc(Br)cc3C2(O)C(=O)N2CCCC2)cc1C (stereo unspecified)	none
NC1=NNC(c2ccccc2)=CS1	mHTT CaM bind 53
CCn1cc2c3c(cccc31)CN(C(=O)NC(C)C)CC2	none
CN(CC(=O)N1N=C(c2cccn2C)CC1c1ccc(Cl)cc1)C(=O)C1CCC1 (stereo unspecified)	none
Cc1ccnc(Nc2nc(-c3cccs3)cs2)c1	none
C=CCc1cc(OC)ccc1OCCCN1CCN(C)CC1	none
COC(=O)Cc1cc(OC)c(OC)cc1[N+](=O)[O-]	none
Cc1ccc(Cc2c(C)nc3c(C(=O)NCCC(C)C)c[nH]n3c2=O)cc1	none
CCc1ccc(S(=O)(=O)Nc2ccccc2C)cc1	none
COc1ccc(OC)c(C(=O)COc2ccccc2C#N)c1	none
CCCCOc1ccc(C2C3CCCC=C3C(C#N)=C(N)C2(C#N)C#N)cc1 (stereo unspecified)	mHTT CaM bind 55.0
O=C(C1CCCCC1)N1CCN(c2nnc3ccc(C(F)(F)F)cn23)CC1	none
CC(=O)N1CCc2sc(C(=O)NCc3cccc(Cl)c3)cc2C1	none
Cc1cccc(C2CC(c3ccc(Cl)cc3)Nc3nc(N)nn32)c1 (stereo unspecified)	mHTT CaM bind 56.4
Cc1cccc(NC(=O)CN2CCc3ccccc3C2C(=O)N2CCC(C)CC2)c1C (stereo unspecified)	none
CC(C)CCNC(=O)C1Cc2ccccc2N2CCN(c3ncccn3)CC12 (stereo unspecified)	none
Cc1nc(SCCOc2ccccc2)[nH]c(=O)c1C	none
Cc1ccc(C(C(=O)Nc2ccc(C(C)C)cc2)N(Cc2ccco2)C(=O)c2cnccn2)cc1 (stereo unspecified)	mHTT CaM bind 69.0
COc1cccc(C2C=C(c3cccc(Br)c3)Nc3nnnn32)c1OC (stereo unspecified)	mHTT CaM bind 65
Cc1ccc(S(=O)(=O)Nc2cccc3ccc(C)nc23)cc1	none
COc1cc(C(=O)Nc2ncccc2C)cc(OC)c1OC	none

Bioassay records from PubChem BioAssay.
